Measurements taken from PubChem BioAssay (NCI).
Compounds without any hit were thinned out: in the full panel of roughly 83,000, 20% have a hit.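 How to read the values: 0–100, growth inhibition (40 = 60% inhibited); 0, no net growth; -100 to 0, cell death (-40 = 40% of starting cells died; -100 = all dead).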 A number with no mark means an inactive call. Active and inactive are the calls of the source. How the source made its calls: active means growth percent below 10; inactive means the rest.

How the values were obtained:
Experiment in all cases: NCI-60 one-dose screen, 48 h (100 = growth as untreated, 0 = no growth, -100 = all killed)
Conditions in all cases: 10 µM unless noted
T-47D breast = system: T-47D breast
BT-549 breast = system: BT-549 breast
MDA-MB-435 melanoma = system: MDA-MB-435 melanoma
SW-620 colon = system: SW-620 colon
MCF7 breast = system: MCF7 breast
HCT-116 colon = system: HCT-116 colon
HCC-2998 colon = system: HCC-2998 colon
KM12 colon = system: KM12 colon
MDA-MB-468 breast = system: MDA-MB-468 breast

Compound	growth (T-47D breast)	growth (BT-549 breast)	growth (MDA-MB-435 melanoma)	growth (SW-620 colon)	growth (MCF7 breast)	growth (HCT-116 colon)	growth (HCC-2998 colon)	growth (KM12 colon)	growth (MDA-MB-468 breast)
O=CNc1cccc(-n2cnc3cc(-c4ccc(O)cc4)ccc32)c1	37.5%	52.6%	24.1%	46.3%	35%	14.1%	43.5%	26.4%	19.5%
C=CC(=O)N1CCN(c2ccc3nc4c(nc3c2C(F)(F)F)C(=O)c2ncccc2C4=O)CC1	-4.37% (active)	10.1%	-71.1% (active)	4.1% (active)	-66.8% (active)	-25.7% (active)	5.17% (active)	9.15% (active)	-69.3% (active)
COc1ccc(N=Nc2c(N)nn3c(-c4cc5cc(Br)ccc5oc4=O)ccnc23)cc1	10.8%	-2.5% (active)	54.2%	56.1%	26.4%	23.8%	20.2%	36.1%	-22.7% (active)
COc1ccc(NC(=O)CSc2nnc(-c3ccc(-c4nc5ccccc5[nH]4)cc3)o2)cc1	78.6%	27.3%	20.9%	11.4%	13.8%	2.37% (active)	92.7%	30.5%	86.5%
O=C(Nc1ccc(-c2ccc3c(c2)NC(=O)/C3=C\c2ccc[nH]2)cc1)Nc1ccc(Cl)c(C(F)(F)F)c1	16.5%	5.89% (active)	3.54% (active)	27.6%	3.21% (active)	2.62% (active)	48.4%	22.3%	-18.4% (active)
COc1cc(C2C(C(=O)OCc3ccccc3)=C(C)Nc3nc4ccccc4n32)cc(OC)c1OC (configuration not stated)	55.6%	14.2%	-34.7% (active)	31.4%	7.08% (active)	2.8% (active)	27.8%	38%	-38% (active)
Cc1ccc(C2CC(c3ccc(NC(=O)Nc4ccccc4)cc3)=NN2c2ccc(S(N)(=O)=O)cc2)cc1 (configuration not stated)	-74.7% (active)	-79.6% (active)	-91.8% (active)	-83.4% (active)	-82.4% (active)	-74.4% (active)	-75.4% (active)	-50% (active)	-93.4% (active)
COC(=O)c1c(C(=O)OC)c2c3ccccc3c3ccccc3n2c1C(=O)C(F)(F)F	101%	106%	102%	97.1%	91.6%	98.7%	122%	106%	92%
CN1C(=O)C(O)(CC(=O)c2cc3ccccc3oc2=O)c2ccccc21 (configuration not stated)	103%	105%	110%	101%	67.1%	92.7%	109%	96.9%	82.6%
COc1ccc(-c2nc3ccc(-c4nnc(SCc5ccccc5)o4)cc3[nH]2)cc1	-41.9% (active)	-54% (active)	-29.5% (active)	7.51% (active)	-20.2% (active)	-60.5% (active)	25.4%	16.5%	-23.8% (active)
CC(Nc1ncnc2ccc(-c3ccc4oc(N)nc4c3)cc12)c1ccccc1 (configuration not stated)	-74.3% (active)	-21.6% (active)	13%	-66.6% (active)	-73.1% (active)	-64.7% (active)	41.5%	23.6%	-78.4% (active)
COc1cc(CNC(=O)C[C@H](C)CCC=C(C)C)ccc1OCc1cn(-c2ccc(Br)cc2)nn1	49.3%	93.6%	98.3%	91.7%	60.2%	41.9%	95.8%	94.6%	46.7%
O=C(CSc1nc2ccccc2c(=O)[nH]1)NNC(=O)c1ccccc1Cl	92.4%	160%	101%	104%	93.4%	109%	113%	101%	137%
COc1cncc(-c2ccc3ncnc(N4CCc5ccc(Cl)cc54)c3c2)c1	14.1%	-72.1% (active)	53.6%	60.7%	-1.93% (active)	-58% (active)	16.9%	21.5%	-67.4% (active)
CC1CCc2c(sc3nc(SCC(=O)c4cccc([N+](=O)[O-])c4)n(-c4ccccc4)c(=O)c23)C1 (configuration not stated)	86.8%	94.5%	90.8%	71.1%	86.5%	25%	105%	93.5%	83%
CN(C)c1nc(NCCNS(=O)(=O)c2ccc(C(=O)/C=C/c3ccc(Cl)cc3)cc2)nc(N2CCOCC2)n1	10.3%	12.8%	-53.6% (active)	-66.9% (active)	-67% (active)	-95.5% (active)	-94.4% (active)	-76.9% (active)	-83.2% (active)
CCCN(CCC)S(=O)(=O)c1ccc(C(=O)O)cc1.CCCN(CCC)S(=O)(=O)c1ccc(C(=O)O)cc1.[Cl][Pt+2][Cl].[NH2-].[NH2-]	26.3%	-78.8% (active)	-54.6% (active)	20.6%	8.34% (active)	2.04% (active)	-27.6% (active)	17.8%	-54.3% (active)
CN(C)c1nc(NCCNS(=O)(=O)c2ccc(C(=O)/C=C/c3ccc(C(F)(F)F)cc3)cc2)nc(N2CCOCC2)n1	-61.2% (active)	-20.8% (active)	-59.4% (active)	-76.7% (active)	-84.5% (active)	-91.4% (active)	-97.6% (active)	-80.7% (active)	-96.1% (active)
COc1ccc2c(c1)C(Sc1ccc(F)cc1)c1c(nc(N)c(C#N)c1N)O2 (configuration not stated)	79%	62.1%	91%	84.7%	67.5%	79.9%	114%	85%	99.6%
Cc1ccc(-c2cc(C(=O)N=Nc3c(O)[nH]c4ccc(F)cc34)c3ccccc3n2)cc1	39.9%	39.1%	61%	19.4%	18%	21%	35.9%	51.2%	31.1%
O=C(CSc1nnc(-c2ccc(-c3nc4ccc(Cl)cc4[nH]3)cc2)o1)Nc1ccc(Br)cc1	41.4%	-1.46% (active)	28.6%	17.9%	20.4%	8.26% (active)	76.9%	18.9%	50.8%
COc1ccc(C(=O)C[n+]2cccc3c4ccccc4ccc32)cc1	38.2%	33.2%	37.5%	36.4%	18.1%	29.8%	48.5%	34.9%	2.93% (active)
Cc1cc(C2(c3cc(C)c(OCC(O)CNc4c(C)n(C)n(-c5ccccc5)c4=O)cc3C(C)C)OC(=O)c3ccccc32)c(C(C)C)cc1OCC(O)CNc1c(C)n(C)n(-c2ccccc2)c1=O (configuration not stated)	1.64% (active)	27.3%	12.5%	18.4%	15.9%	5.4% (active)	36.8%	16.5%	-13.9% (active)
CCCCCCCCc1cccc(CC(=O)Nc2ccc(C)cc2C(=O)O)c1	65.6% [25 µM]	73.6% [25 µM]	54.9% [25 µM]	51.2% [25 µM]	36.7% [25 µM]	28.1% [25 µM]	69.4% [25 µM]	45.8% [25 µM]	73% [25 µM]
N#CC1=C(c2ccco2)Nc2c(c(-c3ccccc3)nn2-c2ccccc2)C12C(=O)Nc1ccc(Cl)cc12 (configuration not stated)	26.6%	15.4%	53.7%	15.9%	21.3%	-73.1% (active)	64.8%	52.1%	42.3%
OC(c1ccccc1)(c1ccccc1)C1CCN(c2ccc3nnc(Cl)n3n2)CC1	9.47% (active)	2.56% (active)	42.1%	56.6%	10.9%	22.6%	55.2%	30.9%	30.4%
COc1cc(/C=C/C(=O)c2cnn(-c3cc(=O)[nH]c4ccc(C)cc34)c2C)cc(OC)c1OC	1.32% (active)	-57.2% (active)	1.91% (active)	-57.6% (active)	-15.7% (active)	-77.3% (active)	-99% (active)	-41.8% (active)	-77.3% (active)
COc1cc(/C=C/C(=O)c2cnn(-c3cc(=O)[nH]c4ccc(Cl)cc34)c2C)cc(OC)c1OC	-31.4% (active)	-47% (active)	-9.26% (active)	-45.8% (active)	-37.6% (active)	-67.6% (active)	-93.5% (active)	-28.4% (active)	-83.1% (active)
